# Compounds with a hit are over-represented: about 4.9% of the library has one in this group of screens.
# Mdm2-MdmX inh = inhibitors of human Mdm2-MdmX association, primary screen, cell-based, luminescence, split luciferase, SaOS-2, uHTS; SaOS-2 split-luciferase Mdm2/MdmX complementation; inhibition, % at 8 µM; actives 3% (n = 330,000); Protein Mdm4 (Homo sapiens) + E3 ubiquitin-protein ligase Mdm2 (Homo sapiens), …; AID 485346, 2010;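 active = inhibition of at least 50% at 8 µM in the primary screen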
# CSC inhib = cancer stem cell viability inhibitors, primary screen, luminescence; cancer stem cell-like cells viability; inhibition, % at 7.5 µM; actives 1.1% (n = 300,000); AID 2717, 2010; in the data active = inhibition above about 75%; tested in HMLE shEcad cells
# PP1 counter = PP1-alpha phosphatase inhibitors, primary screen, counter-screen for PP5 inhibitor project, biochemical, fluorescence, OMFP substrate, single point. purified PP1alpha. inhibition, % at 6.7 µM. actives 0.9% (n = 320,000);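 active = inhibition above the mean inhibition of all tested compounds plus 3 SD, computed separately for each screening campaign, cut at about 15% in these data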
# Beta apoptosis = inhibitors of cytokine-induced beta cell apoptosis, primary screen, luminescence. INS-1E cytokine-induced death, ATP luminescence, 48 h; percent of positive-control rescue, neutral wells zero. protection from apoptosis, % (test concentration not listed). actives 0.8% (n = 300,000);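 active = Every replicate reaches about 75%, or at least half do and their mean reaches it too, limit read from the data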;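 note: higher means more ATP so stronger rescue from cytokine killing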
# Calb FLC = C. albicans growth inhibition with fluconazole, primary screen, CaCi-2 strain, Alamar Blue fluorescence; AID 1979, 2009; C. albicans CaCi-2 (fluconazole-resistant clinical isolate) + fluconazole, 48 h; growth inhibition, % (test concentration not listed); actives 0.57% (n = 300,000);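 active = growth inhibition above about 58% in most replicates, limit read from the data, passing the limit was not always enough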;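 note: all wells also contain fluconazole at 8 µg/ml as a sub-toxic cotreatment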
# PP5 inh = PP5 phosphatase inhibitors, primary screen, biochemical, fluorescence | purified PP5c, OMFP substrate fluorescence | inhibition, % at 6.7 µM | actives 0.18% (n = 320,000);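 active = inhibition above the campaign's mean inhibition across all tested compounds plus 3 SD, cut at about 9.5% in these data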
# Mdm2 MdmX conf = Mdm2-MdmX complex disruptors, retested hits, confirmation, luminescence, single concentration | shares compounds with Mdm2-MdmX inh | Mdm2-MdmX binding, luminescent assay | inhibition, % at 8 µM | actives 55% (n = 10,000); in the data active = inhibition above about 40%
# FLuc counter = full-length luciferase signal inhibition, confirmation, counter-screen for Mdm2/MdmX interaction inhibitor project, cell-based, single concentration, SaOS-2; shares compounds with Mdm2-MdmX inh; SaOS-2 full-length luciferase counterscreen, luminescence; inhibition, % at 8 µM; actives 77% (n = 6,200); AID 504607, 2011;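 active = mean inhibition at 8 µM reaching about 37%, which flags the compound as non-specific, limit read from the data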;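 note: p53-null SaOS-2 cells with luciferase driven by a doxycycline-inducible promoter; compound on cells about two nights before reading with doxycycline added after day one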
# Hits are given with their value; - = inactive; . = not tested or not shown.
SMILES,Mdm2-MdmX inh,CSC inhib,PP1 counter,Beta apoptosis,Calb FLC,PP5 inh,Mdm2 MdmX conf,FLuc counter
COc1cc([N+](=O)[O-])ccc1NC(=O)Oc1ccc(NC(C)=O)cc1,-,-,-,-,-,-,.,.
Cc1ccc(C)c2sc(N3CCN(C(=O)c4ccc([N+](=O)[O-])o4)CC3)nc12,90,-,-,-,-,-,51,55
NS(=O)(=O)c1ccc(Sc2nc3ccccc3s2)c([N+](=O)[O-])c1,79,-,-,-,-,-,82,56
CCOC(=O)C1(C)NC(c2ccco2)C2C(=O)N(C)C(=O)C21 (stereo not drawn),-,-,-,-,-,-,.,.
Cc1cc(Nc2ccccc2)n(-c2ccccc2)n1,-,-,-,-,-,-,.,.
Cc1ccc(/C=N/NC(=O)c2c(C)nc3ccc(Br)cn23)cc1,50,-,-,-,-,-,55,53
Cc1sc2nc(C3CC3)nc(SCC(=O)N3CCCc4ccccc43)c2c1C,71,-,-,-,-,-,-,.
CC1CCCN(c2ccc([N+](=O)[O-])cc2C(=O)c2ccccc2)C1 (stereo not drawn),65,-,-,-,-,-,55,99
CN(C(=O)COC(=O)c1ccccc1SCC(=O)N1CCCC1)C1(C#N)CCCCC1,-,-,-,-,.,-,.,.
CC1=NN(c2ccccc2)C(=O)/C1=C\C=C\c1ccccc1,66,102,-,-,-,-,45,-
CCOC(=O)c1cc(-c2ccccc2)sc1NC(=O)COC(=O)c1ccc(Cl)c(S(N)(=O)=O)c1,54,-,-,-,-,-,82,88
COc1cccc(C(=O)O/N=C(\N)CS(=O)(=O)c2ccccc2)c1,-,-,-,-,-,-,.,.
CCC(=O)NC(c1ccccc1OC)c1ccc2cccnc2c1O (stereo not drawn),70,93,-,109,103,-,60,-
COc1ccc(-c2ccc3c(c2)S(=O)(=O)c2cccc(C(=O)NC4CCCCC4)c2C3=O)cc1OC,-,-,-,-,.,-,.,.
Cc1ccc(-c2nc(C(=O)NCC3CCCO3)cc3c2[nH]c2ccccc23)cc1 (stereo not drawn),73.4,-,-,-,-,-,44.4,65.7
N#C/C(=N\Nc1cccc(C(F)(F)F)c1)C(=O)c1ccsc1,78.1,-,-,-,-,-,63.2,66.7
Oc1cccc(O)c1O,-,-,-,-,.,-,.,.
COc1ccc(C2C(C(=O)c3ccc(C)o3)=C(O)C(=O)N2Cc2ccco2)cc1OC (stereo not drawn),-,-,-,-,-,-,.,.
O=C(NNC(=S)NC(=O)c1ccccc1Cl)c1cccc([N+](=O)[O-])c1,-,-,-,-,-,-,.,.
Cc1nnc(SCC(=O)NC2CCCc3c2cnn3-c2ccccc2F)o1 (stereo not drawn),-,.,-,.,-,-,.,.
Cn1nnnc1Sc1ncnc2scc(-c3cc4ccccc4o3)c12,100,115,-,89,.,-,99,51

# Assay outcomes deposited in PubChem BioAssay by several laboratories.
